The list is not random: actives were taken first. Their share in the collection is about 21%.
Shiga toxin inh – A qHTS for Small Molecule Inhibitors of Shiga Toxin. Vero cells, Shiga toxin protein synthesis inhibition reporter. inhibition, % at 38.7 µM. actives 9.2% (n = 290,000). AID 2315, 2010; in the data active means inhibition mostly above about 28%, no sharp cut-off; inactive means mostly below about 43%
Pf growth 96h – Primary qHTS for delayed death inhibitors of the malarial parasite plastid, 96 hour incubation. actives 6.9% (n = 320,000). P. falciparum luciferase reporter growth, 96 h. Potency, µM (titrated, usually from 28.7 µM), most hits filed as inhibitors
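Infected RBCs, 2% Hct / 0.05% parasitemia final; luciferase-reporter P. falciparum; cpd 96 h, 37 C, 5% CO2; luciferase detection reagent; luminescence.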
SARS PLpro yeast – qHTS of Yeast-based Assay for SARS-CoV PLP; S. cerevisiae expressing SARS-CoV PLpro, growth rescue; Potency, µM (titrated, usually from 32.9 µM), actives largely listed as activators; actives 0.19% (n = 330,000); AID 485353, 2010; calls by dose curve; further: nearly all actives have a fitted effect of over 55% in size
NS1 function inh – qHTS Assay for Inhibitors of Influenza NS1 Protein Function; actives 0.4% (n = 270,000); AID 2326, 2010; Potency, µM (doses to about 46.1 µM); calls by dose curve; further: actives are rising curves; nearly all actives have a fitted effect of over 50% in size
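Growth recovery, yeast-based: influenza A NS1 expressed in S. cerevisiae causes slow growth, and suppressors are detected by OD600. The parent strain without NS1 is used as positive control.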
CHX counter – Cycloheximide Counterscreen for Small Molecule Inhibitors of Shiga Toxin. cell reporter, cycloheximide protein synthesis inhibition counterscreen. actives 12% (n = 300,000). max response, %; in the data active means max response mostly above about 13%, no sharp cut-off; inactive means mostly below about 14%; further: read at 38.3 µM for the half of the compounds with a filed dose
Pf growth 48h – Primary qHTS for delayed death inhibitors of the malarial parasite plastid, 48 hour incubation | actives 5.9% (n = 310,000) | Potency, µM (titrated, usually from 28.7 µM), most hits filed as inhibitors | P. falciparum luciferase growth in erythrocytes, 48 h | AID 504832, 2011
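Luciferase-expressing parasites in RBCs, 2% Hct / 0.1% parasitemia final; RPMI 1640 + 0.5% Albumax; 37 C, 5% CO2, one generation; luminescence read-out, lower signal = inhibition.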
A number is an active result; 0 = inactive; ? = inconclusive; - = no result shown; + = active, no number; [ ] = dose if it differs, or a comment. Unless noted, the call rests on the fitted dose curve; in most records, active means well fitted inhibition curve with a large enough effect; inconclusive means small, poorly fitted or top-dose-only effect, or another doubt; inactive means no such curve, though single readings can be large or run the other way.

SMILES | Shiga toxin inh | Pf growth 96h | SARS PLpro yeast | NS1 function inh | CHX counter | Pf growth 48h
O=C1C(=O)N(c2cccc(Cl)c2)C(c2ccccc2[N+](=O)[O-])/C1=C(\O)c1ccccc1 (stereo not drawn) | 0 | 0 | 0 | 0 | 18.7 | 0
CN(Cc1ccc(F)cc1)C(=O)c1cc(COc2ccc(-n3cncn3)cc2)on1 | 0 | 0 | 0 | 0 | 0 | 0
O=C(Nc1ccc2oc(-c3cccc4ccccc34)nc2c1)c1ncn[nH]1 | 0 | ? | 0 | 0 | 18.1 | -
Cc1ccc(-c2cn(CCC(=O)O)c(-c3ccc(Cl)nc3)n2)cc1 | - | 0 | 0 | - | - | 0
COc1ccc(-c2nnc(SCC(=O)c3cccs3)o2)cc1 | 94.8 | 0 | 0 | 0 | 29.3 | 0
O=C(NC1CCCCC1)C(c1cccnc1)N(C(=O)c1ccc(Cl)nc1)C1CCCCC1 (stereo not drawn) | 0 | 0 | 0 | - | 0 | 0
CC(=O)N1c2ccc(S(=O)(=O)NCCC(=O)NCCc3cccc(C)c3)cc2CC1C (stereo not drawn) | 0 | 0 | 0 | 0 | 0 | 0
COc1ccc(N2CCN(Cc3cc(=O)oc4c3ccc3ccccc34)CC2)cc1 | 0 | 12µM | 0 | 0 | 0 | 0
COc1ccccc1-c1ccc(Nc2cccc(C(F)(F)F)c2)nn1 | 0 | 0 | ? | 0 | 15 | 0
Cc1c(C)c2ccc(OCC(=O)N3CCC(C(=O)O)(c4ccccc4)CC3)c(C)c2oc1=O | 0 | 0 | 0 | ? | 0 | 0
COc1cc(C(=O)OCC(=O)NC(=O)NCc2ccccc2)ccc1OC(F)F | - | 0 | 0 | - | - | 0
COc1ccc(CC(=O)N(C)CC(=O)Nc2ccc(F)cc2)cc1S(=O)(=O)N1CCOCC1 | - | ? | 0 | - | - | ?
Cc1cc(C(=O)CSc2nnc(Cc3ccccc3)o2)c(C)n1Cc1ccc2c(c1)OCO2 | 0 | ? | 0 | 0 | 0 | 9.28µM
O=C1CC(SCc2nc3ccccc3[nH]2)C(=O)N1c1ccc(F)cc1 (stereo not drawn) | 0 | - | 0 | 0 | 0 | 0
Cc1ccc(-n2ncc3c(NNC(=O)c4ccco4)ncnc32)cc1C | 56.3 | ? | 0 | 0 | 24.7 | ?
O=C(/C=C/c1ccccc1)Nc1cccnc1Oc1ccccc1F | 76 | 0 | 0 | 0 | 62 | 0
Cc1ccccc1C(=O)N1N=C(c2ccc(NS(C)(=O)=O)cc2)CC1c1cccs1 (stereo not drawn) | 0 | 1.65µM | 0 | 0 | 0 | ?
O=C(NC(=S)NCCN1CCOCC1)c1ccc(F)cc1 | 43.6 | 0 | 0 | 0 | 0 | 0
Cc1cn(-c2ccccc2)c(C)c1/C=N\Nc1nc(N2CCOCC2)nc(N2CCOCC2)n1 | 0 | 0 | 0 | 0 | 0 | 8.28µM
CCOc1ccc(-c2cc(C(=O)NCCCn3ccnc3)c3ccccc3n2)cc1 | 0 | 0 | 0 | - | 0 | ?
CCN(CC)C(=O)Cn1cc(C(=O)C(=O)N2CC=C(c3ccccc3)CC2)c2ccccc21 | 0 | 0 | 0 | - | 0 | ?
COc1ccccc1N1CCN(/N=C/c2cccc(OC)c2O)CC1 | 0 | 0 | 0 | 0 | 0 | 0
CCOc1ccc(S(=O)(=O)N2CCC(C(=O)Nc3cc(S(C)(=O)=O)ccc3Cl)CC2)cc1 | - | ? | 0 | - | - | 10µM
NC(=O)C1(N2CCCCC2)CCN(C(=S)Nc2cccc(Cl)c2)CC1 | 0 | 0 | 0 | 0 | 0 | 0
CCOC(=O)c1ccccc1NC(=S)N1CCC(N2CCCCC2)CC1 | 0 | 0 | 0 | 0 | 0 | 0
SMILES | Shiga toxin inh | Pf growth 96h | SARS PLpro yeast | NS1 function inh | CHX counter | Pf growth 48h
O=C(Nc1cccc(F)c1)c1ccc2c(c1)OCCO2 | 87 | 0 | 0 | 0 | 43 | 0
O=C(Cc1ccc(Br)cc1)N(Cc1ccccc1)c1ccccn1 | 0 | 0 | 0 | 0 | 0 | 0
CC1(C)N([O-])C2=C(CCCC2)[N+]1=O | 0 | 0 | 0 | 0 | 0 | 0
COC(=O)c1cn[nH]c1NC(=S)Nc1ccc(C)cc1Cl | 74 | 0 | 0 | 0 | 27 | 0
O=C1c2ccccc2C(=O)N1CCN1CCc2ccccc21 | 94 | 0 | 0 | 0 | 37 | 0
CCCCOC(=O)C1=C(C)NC(=O)NC1c1ccccc1 (stereo not drawn) | 0 | 8.3µM | 0 | 0 | 0 | 0
CCC(=O)NC(=S)Nc1ccc(N2CCN(C(=O)c3ccc(Cl)cc3)CC2)cc1 | 0 | 11.7µM | 0 | 0 | 0 | ?
CC(=O)OC(c1nc2ccccc2c(=O)n1C1CC2(OC1=O)c1ccccc1N1C(=O)C(C)(C)N(O)C12)C(C)C (stereo not drawn) | 0 | 10.4µM | 0 | 0 | 0 | 2.08µM
Cc1ccc(C)c(OCCCN2CCNCC2)c1 | 0 | ? | 0 | 0 | 0 | 0
COc1cccc(OCc2cc(C(=O)NCc3cnc4ccccn34)no2)c1 | 0 | ? | 0 | 0 | 0 | ?
CC1CC=CC2C1C(=O)N(Cc1ccccc1)C2c1cccc([N+](=O)[O-])c1 (stereo not drawn) | 0 | - | - | - | 0 | -
CS(=O)(=O)c1ncc(Cl)c(C(=O)N2CCN(c3cccc(Cl)c3)CC2)n1 | 0 | - | - | - | 0 | -
C/C(=N\NC(=O)c1ccc(Cn2cc(Br)cn2)o1)c1cccc(NC(=O)C(C)C)c1 | 0 | 12µM | 0 | 0 | 20 | 0
Cc1ccc2c(c1)N(C(C)C(=O)NCc1cccs1)C(=O)CO2 (stereo not drawn) | 0 | 0 | 0 | - | 0 | 0
CC(C)(C)OC(=O)C[C@@H]1C/C=C\C[C@H](CC(=O)N(CCO)Cc2ccccc2)C(=O)N[C@H](C(C)(C)C)COC1=O | - | - | 0 | - | - | -
COc1ccc(-c2nc(CCl)cs2)cc1 | 54 | 0 | 0 | - | 45 | 0
COc1ccc(NC(=O)CN2CCC(NC(=O)C3CCCCC3)CC2)c([N+](=O)[O-])c1 | 0 | ? | 0 | 0 | 0 | 0
COc1ccc(Oc2nc(C)cc(C)c2S(C)(=O)=O)cc1 | 0 | 0 | 0 | 0 | 0 | 0
CCOc1cc(-c2sc(Nc3cc(C)ccc3OC)n[n+]2-c2ccccc2)ccc1OC | - | ? | 0 | - | - | ?
COc1cccc(NC(=O)Cc2nc(-c3ccccc3)sc2-c2ccc(C)cc2)c1 | 51 | 10µM | 0 | 0 | 28 | ?
COc1ccc(OCC(O)Cn2c(=N)n(CCN3CCCCC3)c3ccccc32)cc1 (stereo not drawn) | 0 | ? | 0 | 0 | 0 | 4.7µM
Oc1ccc(/C=N/n2c(COc3ccccc3)n[nH]c2=S)cc1O | 0 | ? | 0 | 0 | 0 | ?
Cn1c(SCC(=O)NCCNC(=O)CSc2nnc(C(F)(F)F)n2C)nnc1C(F)(F)F | 0 | 0 | 0 | 0 | 0 | -
Cc1ccc(/C=N/N2CCOCC2)s1 | 68.2 | 0 | 0 | 0 | 46.4 | 0
NS(=O)(=O)c1ccc(CNC(=S)NC2CCCC2)cc1 | 0 | 13µM | 0 | 0 | 0 | 0
SMILES | Shiga toxin inh | Pf growth 96h | SARS PLpro yeast | NS1 function inh | CHX counter | Pf growth 48h
CCOC(=O)C1=C(COC(=O)CNC(=O)c2ccc(Cl)cc2Cl)NC(=O)NC1C (stereo not drawn) | - | 0 | 0 | - | - | 0
Cc1cc(NC(=O)CSc2nnc(-c3ccc(O)cc3)o2)no1 | 52.2 | ? | 0 | 0 | + | 6.57µM
Cc1c(NC(=O)c2ccc([N+](=O)[O-])o2)cccc1-c1nc2ncccc2o1 | 0 | 0 | 0 | 0 | 0 | 11.7µM
Cc1ccc(C)c(NC(=O)COC(=O)c2cc(=O)c3ccccc3o2)c1 | - | 0 | 0 | - | - | 0
O=C(Nc1ccc(C(=O)O)cc1)/C(=C\c1ccco1)NC(=O)c1ccc(Br)o1 | 0 | 0 | 0 | 0 | 0 | 0
CCOC(=O)c1cccc(NC(=O)c2ccc(NC(=O)C3CCCO3)cc2)c1 (stereo not drawn) | 0 | 7.4µM | 0 | 0 | 0 | ?
S=c1nc[nH]c2c1ncn2Cc1ccco1 | - | - | - | 0 | - | -

High-throughput results: PubChem BioAssay, National Center for Advancing Translational Sciences (NCATS)
